# PubChem BioAssay
# Entries with a potency or affinity are not part of this list. Records with an inconclusive call do not appear. Activity calls are given as the source filed them. The rule behind the calls is not given here.
# Assay: non-specific cell cytotoxicity, dose response, cytotoxicity control for PAX8 inhibitor project, plate reader, dry powder samples (AID 743021)
# Conditions: cell line, non-specific cytotoxicity counter-screen; series mostly up to 35 µM; activity change, negative = cytotoxicity: at the top concentration
row,SMILES,"activity change, negative = cytotoxicity"
1,C[C@@H]1CN([C@H](C)CO)C(=O)c2cc(NC(=O)Nc3ccc(F)cc3)ccc2O[C@@H](C)CCCCO[C@@H]1CN(C)Cc1ccc2c(c1)OCO2,-15.9% (inactive)
2,Cc1noc(C)c1S(=O)(=O)N(C)C[C@@H]1OCCCC[C@H](C)Oc2ccc(NS(=O)(=O)c3ccc(Cl)cc3)cc2C(=O)N([C@H](C)CO)C[C@@H]1C,-6.19% (inactive)
3,C[C@@H]1CCCCO[C@@H](CN(C)C(=O)Nc2cccc3ccccc23)[C@H](C)CN([C@H](C)CO)C(=O)c2cc(NS(=O)(=O)c3ccccc3)ccc2O1,-11.1% (inactive)
4,Cc1ccc(NC(=O)CN(C)C(=O)Cn2ncc(Cl)c(Cl)c2=O)cc1,-25.9% (inactive)
5,O=C(Nc1cccc(NC(=O)c2cccs2)c1)c1ccc([N+](=O)[O-])o1,10.1% (inactive)
6,O=C(c1cc([N+](=O)[O-])ccc1N1CCOCC1)N1CCN(c2ccccc2)CC1,16% (inactive)
7,O=C(Nc1cccc(Cl)c1)Nc1nnc(-c2ccncc2)s1,19.9% (inactive)
8,N#Cc1ccc(-c2ccc(C3[C@@H]4CN(C(=O)C5CC5)C[C@H]3N4)cc2)cc1 (stereo not given in full),-1.82% (inactive)
9,COc1ccc(NC(=O)Nc2ccc3c(c2)C(=O)N([C@@H](C)CO)C[C@@H](C)[C@@H](CN(C)CC2CCCCC2)OCCCC[C@@H](C)O3)cc1,-33.9% (inactive)
10,Cc1ccc(NC(=O)Cn2ncc(Cl)c(Cl)c2=O)cc1S(=O)(=O)N1CCCCC1,-8.93% (inactive)
11,C[C@H]1CN([C@@H](C)CO)C(=O)c2cc(NS(=O)(=O)c3ccccc3)ccc2O[C@@H]1CN(C)Cc1ccc(Oc2ccccc2)cc1,10.2% (inactive)
12,COc1cc(OC)c2c(-c3cccc(-c4ccc(OC)c(F)c4)c3)cc(=O)oc2c1,-3.93% (inactive)
13,CCOc1ccc(NC(=O)Nc2cc(OCC(F)(F)F)cc(OCC(F)(F)F)c2)cc1,-6.15% (inactive)
14,C[C@@H]1CN([C@@H](C)CO)C(=O)Cc2cc(NC(=O)CCC(F)(F)F)ccc2O[C@H]1CN(C)Cc1ccc(-c2ccccc2)cc1,-4.09% (inactive)
15,CCCNC(=O)Nc1ccc2c(c1)OC[C@H](C)N(Cc1ccc(-c3ccccn3)cc1)C[C@@H](C)[C@@H](OC)CN(C)C2=O,-17.8% (inactive)
16,O=C(NC12CC3CC(CC(C3)C1)C2)c1ccc([N+](=O)[O-])o1,10.3% (inactive)
17,O=S(=O)(c1ccccc1F)N1CC[C@@H]2[C@@H](CO)Nc3ccc(C4=CCCCC4)cc3[C@@H]21,-9.08% (inactive)
18,C=C(C)c1nc(Oc2ccccc2)nc(Oc2ccccc2)n1,9.72% (inactive)
19,CCN(CC)S(=O)(=O)c1cc(NC(=O)Cn2ncc(Cl)c(Cl)c2=O)ccc1C,4.1% (inactive)
20,O=C(Nc1ccccc1)NN(C(=O)CCl)c1ccccc1,-4.38% [at 16 µM] (inactive)

row,SMILES,"activity change, negative = cytotoxicity"
1,CN1c2ccc(-c3cccc(F)c3)cc2[C@@H]2[C@@H](CCN2C(=O)Cc2ccccc2)[C@@H]1CO,-5.3% (inactive)
2,C[C@H](CO)N1C[C@H](C)[C@@H](CN(C)S(=O)(=O)c2ccc(Cl)cc2)OCCCC[C@H](C)Oc2ccc(NS(=O)(=O)c3ccc(Cl)cc3)cc2C1=O,-18.5% (inactive)
3,C[C@@H]1CN([C@H](C)CO)C(=O)Cc2cc(NC(=O)Nc3ccc(F)cc3)ccc2O[C@H]1CN(C)Cc1ccc(Cl)c(Cl)c1,11% (inactive)
4,Cn1c(CCN2CCCC2)nc2cc(NS(=O)(=O)c3ccccc3)ccc21,-9.54% (inactive)
5,C[C@@H]1CCCCO[C@H](CN(C)Cc2ccc(C(F)(F)F)cc2)[C@H](C)CN([C@H](C)CO)C(=O)c2cc(NS(=O)(=O)c3cccs3)ccc2O1,-29.8% (inactive)
6,Cc1nc(Nc2nc(CSc3nc4ccccc4[nH]3)cc(=O)[nH]2)nc2ccccc12,5.97% (inactive)
7,O=C(C[C@H]1CC[C@H]2[C@@H](COC[C@@H](O)CN2Cc2ccc(Oc3ccccc3)cc2)O1)N1CCCCC1,-21.9% (inactive)
8,C[C@@H]1CCCCO[C@H](CN(C)Cc2ccc(C(F)(F)F)cc2)[C@H](C)CN([C@@H](C)CO)C(=O)c2cc(NS(=O)(=O)c3cccs3)ccc2O1,6% (inactive)
9,C[C@@H]1CCCCO[C@@H](CN(C)Cc2ccc(C(F)(F)F)cc2)[C@@H](C)CN([C@@H](C)CO)C(=O)c2cc(NS(=O)(=O)c3ccccc3)ccc2O1,15.2% (inactive)
10,C[C@@H]1CCCCO[C@@H](CN(C)Cc2ccc(C(F)(F)F)cc2)[C@@H](C)CN([C@@H](C)CO)C(=O)c2cc(NS(=O)(=O)c3ccc(F)cc3)ccc2O1,-12.7% [at 30 µM] (inactive)
11,COc1ccc(NC(=O)Nc2ccc3c(c2)CC(=O)N([C@H](C)CO)C[C@@H](C)[C@@H](CN(C)Cc2ccc(Oc4ccccc4)cc2)O3)cc1,-10.8% (inactive)
12,O=C(Nc1ccc(N2CCN(C(=O)c3ccccc3)CC2)cc1)c1ccc([N+](=O)[O-])o1,12.9% (inactive)
13,C[C@@H]1CCCCO[C@H](CN(C)Cc2ccc(Cl)c(Cl)c2)[C@H](C)CN([C@@H](C)CO)C(=O)c2cc(NC(=O)Nc3ccccc3)ccc2O1,8.95% (inactive)
14,COc1ccc(NC(=O)c2c(Nc3ccccc3)sc(C(=O)c3ccc(F)cc3)c2N)cc1,-14% (inactive)
15,O=C(Nc1ccc(Cl)c(Cl)c1)N[C@@H]1CC[C@H](CCn2cc(C3CCCCC3)nn2)O[C@H]1CO,-25.7% (inactive)
16,C[C@@H]1CN([C@H](C)CO)S(=O)(=O)c2ccc(C#CC3CCCC3)cc2O[C@@H]1CN(C)C(=O)Cc1ccncc1,-13.9% (inactive)
17,C[C@@H]1CCCCO[C@H](CN(C)Cc2ccc(C(F)(F)F)cc2)[C@H](C)CN([C@H](C)CO)C(=O)c2cc(NS(=O)(=O)c3ccccc3)ccc2O1,-8.42% (inactive)
18,CCOc1ccc(C(CN2CCOCC2)C(C)=O)cc1OC (stereo not given),19.2% (inactive)
19,COc1ccc(/C=N/NC(=O)c2[nH]c3ccc(Br)cc3c2-c2ccccc2)cc1,-11% (inactive)
20,COc1cccc(S(=O)(=O)N2CC[C@H]3[C@@H](CO)N(C)c4ccc(C#Cc5ccc(F)cc5)cc4[C@H]32)c1,-3.69% (inactive)
